In PubChem BioAssay (NCI):
This is part of a sample that, as a whole, favours compounds with a hit. Of some 83,000 tested, about 20% had one in any assay.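 The endpoint reported here, percent growth, reads 100 for growth as untreated, 0 for no net growth and -100 for all cells dead.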 Active and inactive are the calls of the source. Rule for the calls: active = growth percent below 10; inactive = the rest.

What follows are molecules tested on SN12C renal (assay: NCI-60 one-dose screen, 48 h (100 = growth as untreated, 0 = no growth, -100 = all killed)). Settings: 10 µM unless noted.

Row | SMILES | growth
1 | CC1Cc2c(N(C)C)ncnc2N(C)c2ccc(O)cc21 (configuration not stated) | 99% (inactive)
2 | O=S(=O)(NCCCNc1cc(-c2cn(-c3ccccc3)nc2-c2cccc(O)c2)ccn1)c1ccc(C(F)(F)F)cc1 | 50.1% (inactive)
3 | Cc1ccc(S(=O)(=O)N2CCC(C(=O)Nc3ccc(F)cc3F)CC2)cc1 | 90.7% (inactive)
4 | COc1ccc2c(c1)NC(=O)CN2c1nc(NC2CC2)nc2ccccc12 | 39.1% (inactive)
5 | C=C1C(=O)O[C@H]2[C@H]1CC/C(COC(=O)NCCc1cccc(OC)c1)=C\CC[C@@]1(C)O[C@@H]21 | 42.6% (inactive)
6 | COc1cc(-c2csc(NC(=O)c3cc(C(F)(F)F)cc(C(F)(F)F)c3)n2)cc(OC)c1OC | 25.3% (inactive)
7 | Clc1nc(Cl)c2ncn(C/C=C/Cn3cnc4c(Cl)nc(Cl)nc43)c2n1 | 96.5% (inactive)
8 | Cc1ccc2c(c1)C(C)Cc1c(ncnc1-n1cnc3ccccc31)N2C (configuration not stated) | 37.5% (inactive)
9 | CCN(CC)S(=O)(=O)c1ccc2[nH]c(=O)cc(C(=O)Nc3ccc(OC)cc3OC)c2c1 | 108% (inactive)
10 | COC(=O)CCCCCN=Cc1c(O)c(O)c(C(C)C)c2cc(C)c(-c3c(C)cc4c(C(C)C)c(O)c(O)c(C=NCCCCCC(=O)OC)c4c3O)c(O)c12 | 19.8% (inactive)
11 | CCC(=O)Oc1ccc2c(c1)CC[C@@H]1[C@@H]2CC[C@]2(C)C[C@H](OC(=O)CC)C[C@@H]12 | 70.4% (inactive)
12 | C=C1C(=O)O[C@H]2[C@H]1CC/C(COC(=O)NCc1cc(OC)cc(OC)c1)=C\CC[C@@]1(C)O[C@@H]21 | 7.86% (active)
